In PubChem BioAssay:
Active and inactive are the calls of the source.

How the values were obtained:
[1] = test system: PRMT1 (protein arginine N-methyltransferase 1); experiment: small molecules binding arginine methyltransferase PRMT1 – biochemical, small-molecule microarray, 635 nm fluorescence, primary screen (AID 1088); settings: higher = more signal;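 also: binding of Prmt1 protein to compounds spotted on small-molecule microarray slides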
[2] = growth effects on S. cerevisiae YJM789 – YJM789 clinical isolate, OD600, 24 h, basal, primary screen (AID 1089); settings: higher = more signal, called active from +8 up or from −8 down;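 also: growth of clinical yeast isolate S. cerevisiae YJM 789 seeded 1000 cells per well; test concentration not given here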
[3] = S. pombe growth modifiers, basal conditions – strain 972, OD600, 24 h, no modulator, primary screen (AID 1090);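 also: basal condition with compound alone and no growth modifier present; test concentration not given here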; settings: S. pombe 972 growth, higher = more signal, called active from +8 up or from −8 down
[4] = budding yeast growth modifiers under rapamycin – strain BY4716, OD600, 96 h, primary screen (AID 1091); also: test concentration not given here; settings: S. cerevisiae BY4716 + rapamycin, higher = more signal, called active from +8 up or from −8 down
[5] = molecular target: Torsin-1A-interacting protein 2 (Homo sapiens) (UniProt Q8NFQ8); experiment: small molecules binding lysate-expressed LULL1 – cell lysate, human LULL1 lysate, 635/667 nm fluorescence, primary screen (AID 1092); settings: small-molecule microarray, hLULL1 lysate binding, 635 nm fluorescence; higher = more signal;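 also: probe is lysate of COS7 cells overexpressing human LULL1; score merges per-feature 667 nm fluorescence with signal-to-noise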
[6] = optical density change of DRC41 E. coli – strain DRC41, OD650, 24 h, E. coli filamentation project, primary screen (AID 1093);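 also: MC1000 strain lacking acrAB efflux and sulA so SOS filamentation is blocked; test concentration not given here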; settings: E. coli DRC41 growth, higher = more signal, called active from +8 up or from −8 down
[7] = probe aLefty2 binding to arrayed compounds – biochemical, biotinylated probe, 635/667 nm fluorescence, primary screen (AID 1094); settings: small-molecule microarray, higher = more signal;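 also: score merges spot fluorescence near 667 nm with spot signal-to-noise ratio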
[8] = test system: Noggin (protein binding on small-molecule microarray); experiment: small molecules binding Noggin protein – biochemical, 635/667 nm fluorescence, primary screen (AID 1095); settings: 635 nm fluorescence, higher = more signal;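 also: score merges 667 nm feature fluorescence with signal to noise over triplicate slides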
[9] = molecular target: Neurogenic locus notch homolog protein 3 (Homo sapiens) (UniProt Q9UM47); experiment: small molecules binding NOTCH3 protein – biochemical, 635/667 nm fluorescence, primary screen (AID 1096); settings: small-molecule microarray, 635 nm fluorescence, higher = more signal
[10] = probe aEGFR binding to arrayed compounds – biochemical, biotinylated probe, 635/667 nm fluorescence, primary screen (AID 1097); settings: small-molecule microarray, higher = more signal;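 also: probe is a biotinylated anti-EGFR antibody binding compounds printed on slides; score combines fluorescence near 667 nm and signal to noise of each spot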
[11] = test system: Plasmodium falciparum Sir2 (PF13_0152, Sir2A); experiment: Plasmodium falciparum Sir2A binding compounds – biochemical, small-molecule microarray, 635 nm fluorescence, primary screen (AID 1098); settings: fluorescence 635 nm, higher = more signal;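 also: score merges spot fluorescence intensity with its signal-to-noise ratio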
[12] = probe aDKK1 binding to arrayed compounds – biochemical, biotinylated probe, 635/667 nm fluorescence, primary screen (AID 1099); settings: small-molecule microarray, higher = more signal;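 also: score merges 667nm spot fluorescence with signal to noise across triplicate slides; reference of the scale not given here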
[13] = probe aCHRDL2 binding to arrayed compounds – biochemical, biotinylated probe, 635/667 nm fluorescence, primary screen (AID 1100); settings: small-molecule microarray, higher = more signal
[14] = change in splice reporter luminescence, either direction, cell-based, HEK293, spliceosome inhibition project, primary screen (AID 1101); settings: HEK293 splicing luciferase reporter, 24 h, higher = more signal, called active from +8 up or from −8 down;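 also: HEK293 cells carrying a splicing-competent luciferase reporter gene; test concentration not given here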
[15] = molecular target: Fibroblast growth factor 10 (Homo sapiens) (UniProt O15520); experiment: compounds binding fibroblast growth factor 10 – biochemical, small-molecule microarray, 635 nm fluorescence, primary screen (AID 1102); settings: FGF10 binding, fluorescence 635 nm, higher = more signal
[16] = test system: glycogen synthase kinase-3 (GSK3A per assay name; protocol says GSK3B); experiment: compounds binding glycogen synthase kinase-3 – biochemical, small-molecule microarray, 635 nm fluorescence, GSK3A, primary screen (AID 1103); settings: fluorescence 635 nm, higher = more signal; also: the record names both GSK3A and GSK3B
[17] = molecular target: Epidermal growth factor receptor (Homo sapiens) (UniProt P00533); experiment: compounds binding epidermal growth factor receptor – biochemical, small-molecule microarray, 635 nm fluorescence, primary screen (AID 1104); settings: EGFR binding, higher = more signal;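 also: score merges 667 nm emission intensity with spot signal to noise over triplicate slides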
[18] = molecular target: Follistatin-related protein 3 (Homo sapiens) (UniProt O95633); experiment: compounds binding follistatin-related protein 3 – biochemical, small-molecule microarray, 635 nm fluorescence, primary screen (AID 1105); settings: FSTL3 binding, higher = more signal;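 also: score merges emission near 667 nm and signal to noise per printed spot across three slides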
[19] = molecular target: Dickkopf-related protein 1 (Homo sapiens) (UniProt O94907); experiment: small molecules binding DKK1 protein – biochemical, small-molecule microarray, 635 nm fluorescence scan, primary screen (AID 1106); settings: higher = more signal;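 also: score merges emission near 667 nm with signal to noise over three replicate slides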
[20] = test system: Inhibin beta A chain (activin A); experiment: small molecules binding activin A – biochemical, small-molecule microarray, 635 nm fluorescence scan, primary screen (AID 1107); settings: INHBA, higher = more signal;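 also: mouse activin A protein probed at 4.33 µg/mL on printed slides; score merges bound-protein fluorescence near 667 nm with spot signal-to-noise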

Neurogenic locus notch homolog protein 3 (Homo sapiens), sequence (Q9UM47 whole entry, looked up): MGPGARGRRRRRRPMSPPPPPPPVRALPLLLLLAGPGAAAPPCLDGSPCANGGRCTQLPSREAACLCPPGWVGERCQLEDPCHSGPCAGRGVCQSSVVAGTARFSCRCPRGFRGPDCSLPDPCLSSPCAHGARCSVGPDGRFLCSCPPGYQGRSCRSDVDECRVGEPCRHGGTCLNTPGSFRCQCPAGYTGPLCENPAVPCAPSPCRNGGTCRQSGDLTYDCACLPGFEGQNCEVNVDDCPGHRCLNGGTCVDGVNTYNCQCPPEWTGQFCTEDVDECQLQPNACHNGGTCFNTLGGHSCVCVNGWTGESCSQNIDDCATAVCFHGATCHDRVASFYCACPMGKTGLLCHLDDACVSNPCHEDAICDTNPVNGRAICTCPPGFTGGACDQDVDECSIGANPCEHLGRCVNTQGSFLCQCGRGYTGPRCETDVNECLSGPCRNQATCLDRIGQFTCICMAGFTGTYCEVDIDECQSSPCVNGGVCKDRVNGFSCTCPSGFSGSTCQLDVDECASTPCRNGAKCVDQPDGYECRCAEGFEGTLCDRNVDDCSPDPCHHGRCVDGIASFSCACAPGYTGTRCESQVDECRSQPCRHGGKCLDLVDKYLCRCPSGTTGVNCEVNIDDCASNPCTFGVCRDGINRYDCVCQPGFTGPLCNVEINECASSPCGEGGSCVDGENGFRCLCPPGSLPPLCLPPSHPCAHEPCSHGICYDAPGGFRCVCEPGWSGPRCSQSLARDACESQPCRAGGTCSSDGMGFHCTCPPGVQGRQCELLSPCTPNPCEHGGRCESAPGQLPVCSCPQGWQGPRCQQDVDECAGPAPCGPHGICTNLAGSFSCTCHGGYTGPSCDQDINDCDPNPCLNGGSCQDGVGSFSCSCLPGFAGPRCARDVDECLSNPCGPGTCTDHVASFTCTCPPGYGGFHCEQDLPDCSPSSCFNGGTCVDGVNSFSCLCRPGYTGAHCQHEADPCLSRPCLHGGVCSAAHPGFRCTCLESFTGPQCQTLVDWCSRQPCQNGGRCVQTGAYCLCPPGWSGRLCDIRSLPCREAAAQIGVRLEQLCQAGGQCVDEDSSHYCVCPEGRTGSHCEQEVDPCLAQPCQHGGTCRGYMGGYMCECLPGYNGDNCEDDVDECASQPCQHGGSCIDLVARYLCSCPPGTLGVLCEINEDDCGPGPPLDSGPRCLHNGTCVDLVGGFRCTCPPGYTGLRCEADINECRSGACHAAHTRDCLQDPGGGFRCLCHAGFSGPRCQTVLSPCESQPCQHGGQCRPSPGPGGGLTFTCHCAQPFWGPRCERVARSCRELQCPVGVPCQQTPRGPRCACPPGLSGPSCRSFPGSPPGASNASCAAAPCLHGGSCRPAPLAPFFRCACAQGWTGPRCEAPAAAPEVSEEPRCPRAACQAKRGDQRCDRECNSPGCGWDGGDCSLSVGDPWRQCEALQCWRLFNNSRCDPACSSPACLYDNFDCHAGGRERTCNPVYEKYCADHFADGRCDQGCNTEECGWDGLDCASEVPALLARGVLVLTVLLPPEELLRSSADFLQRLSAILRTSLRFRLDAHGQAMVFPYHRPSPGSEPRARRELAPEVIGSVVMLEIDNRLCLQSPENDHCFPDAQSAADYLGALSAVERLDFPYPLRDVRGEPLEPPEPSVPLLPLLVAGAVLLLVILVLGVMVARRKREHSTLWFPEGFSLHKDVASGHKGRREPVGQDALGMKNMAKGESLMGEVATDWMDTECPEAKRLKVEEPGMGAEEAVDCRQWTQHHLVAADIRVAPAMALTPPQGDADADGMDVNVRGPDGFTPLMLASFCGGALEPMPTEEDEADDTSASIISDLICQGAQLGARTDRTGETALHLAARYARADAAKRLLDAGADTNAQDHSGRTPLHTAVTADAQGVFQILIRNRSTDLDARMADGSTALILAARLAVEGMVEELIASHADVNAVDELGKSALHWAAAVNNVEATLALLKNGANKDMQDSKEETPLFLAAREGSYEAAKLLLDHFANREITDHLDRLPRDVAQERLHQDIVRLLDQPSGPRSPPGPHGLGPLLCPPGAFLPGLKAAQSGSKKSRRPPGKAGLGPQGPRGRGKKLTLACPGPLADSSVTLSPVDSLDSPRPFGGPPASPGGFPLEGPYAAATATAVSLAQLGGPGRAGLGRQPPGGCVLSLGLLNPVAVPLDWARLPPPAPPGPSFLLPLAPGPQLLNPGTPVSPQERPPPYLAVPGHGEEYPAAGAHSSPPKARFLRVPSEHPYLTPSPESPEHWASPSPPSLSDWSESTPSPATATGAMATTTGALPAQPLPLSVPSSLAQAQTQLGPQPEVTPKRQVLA
Dickkopf-related protein 1 (Homo sapiens), sequence (O94907 whole entry, looked up): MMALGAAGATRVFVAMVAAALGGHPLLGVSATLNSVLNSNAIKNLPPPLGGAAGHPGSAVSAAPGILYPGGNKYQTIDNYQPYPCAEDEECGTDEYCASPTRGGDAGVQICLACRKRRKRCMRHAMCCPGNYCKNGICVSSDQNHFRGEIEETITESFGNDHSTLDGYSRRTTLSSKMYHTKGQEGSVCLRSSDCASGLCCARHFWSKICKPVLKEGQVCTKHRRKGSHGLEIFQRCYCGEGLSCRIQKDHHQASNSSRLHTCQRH
Fibroblast growth factor 10 (Homo sapiens), sequence (O15520 whole entry, looked up): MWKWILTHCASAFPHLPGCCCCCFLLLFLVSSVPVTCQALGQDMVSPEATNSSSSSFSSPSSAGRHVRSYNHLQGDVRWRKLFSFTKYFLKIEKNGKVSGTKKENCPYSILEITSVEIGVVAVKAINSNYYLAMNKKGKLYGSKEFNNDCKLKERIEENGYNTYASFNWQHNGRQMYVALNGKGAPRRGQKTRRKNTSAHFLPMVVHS
Epidermal growth factor receptor (Homo sapiens), sequence (P00533 whole entry, looked up): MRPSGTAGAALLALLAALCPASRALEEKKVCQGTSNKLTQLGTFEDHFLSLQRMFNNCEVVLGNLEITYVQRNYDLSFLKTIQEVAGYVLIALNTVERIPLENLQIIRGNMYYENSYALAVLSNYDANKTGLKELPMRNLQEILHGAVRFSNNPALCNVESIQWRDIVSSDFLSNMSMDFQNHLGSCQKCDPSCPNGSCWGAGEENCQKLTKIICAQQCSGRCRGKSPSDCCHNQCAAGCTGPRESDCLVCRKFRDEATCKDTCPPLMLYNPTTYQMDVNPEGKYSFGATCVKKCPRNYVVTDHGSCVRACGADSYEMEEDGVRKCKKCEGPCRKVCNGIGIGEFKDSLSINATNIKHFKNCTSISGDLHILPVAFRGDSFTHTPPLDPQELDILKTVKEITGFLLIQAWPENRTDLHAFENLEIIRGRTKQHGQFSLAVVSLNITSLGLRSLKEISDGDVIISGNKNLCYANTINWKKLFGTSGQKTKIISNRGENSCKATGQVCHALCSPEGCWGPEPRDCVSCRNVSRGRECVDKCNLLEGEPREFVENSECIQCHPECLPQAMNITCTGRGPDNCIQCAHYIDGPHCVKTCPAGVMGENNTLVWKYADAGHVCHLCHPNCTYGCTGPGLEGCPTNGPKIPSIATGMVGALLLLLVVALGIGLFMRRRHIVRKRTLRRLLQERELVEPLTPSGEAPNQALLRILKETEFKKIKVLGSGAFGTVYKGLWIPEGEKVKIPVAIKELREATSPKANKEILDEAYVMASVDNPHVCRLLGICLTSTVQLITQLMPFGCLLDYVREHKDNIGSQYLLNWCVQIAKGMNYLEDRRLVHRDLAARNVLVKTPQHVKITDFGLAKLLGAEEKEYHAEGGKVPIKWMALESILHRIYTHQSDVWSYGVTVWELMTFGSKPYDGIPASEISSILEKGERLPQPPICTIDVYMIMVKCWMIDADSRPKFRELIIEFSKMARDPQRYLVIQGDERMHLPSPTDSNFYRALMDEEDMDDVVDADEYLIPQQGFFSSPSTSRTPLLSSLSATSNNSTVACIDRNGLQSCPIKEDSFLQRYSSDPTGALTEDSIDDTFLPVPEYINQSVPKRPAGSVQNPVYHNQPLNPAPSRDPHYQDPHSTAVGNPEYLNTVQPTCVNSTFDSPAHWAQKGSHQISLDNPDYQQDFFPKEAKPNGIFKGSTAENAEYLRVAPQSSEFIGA
Follistatin-related protein 3 (Homo sapiens), sequence (O95633 whole entry, looked up): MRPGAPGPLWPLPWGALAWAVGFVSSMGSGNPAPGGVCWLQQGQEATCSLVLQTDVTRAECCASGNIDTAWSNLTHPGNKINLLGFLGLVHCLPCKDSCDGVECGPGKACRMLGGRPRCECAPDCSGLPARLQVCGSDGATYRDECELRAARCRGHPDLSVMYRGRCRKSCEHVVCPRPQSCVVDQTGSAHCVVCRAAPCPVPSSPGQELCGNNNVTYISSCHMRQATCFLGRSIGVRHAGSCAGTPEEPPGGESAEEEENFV
Torsin-1A-interacting protein 2 (Homo sapiens), sequence (Q8NFQ8 whole entry, looked up): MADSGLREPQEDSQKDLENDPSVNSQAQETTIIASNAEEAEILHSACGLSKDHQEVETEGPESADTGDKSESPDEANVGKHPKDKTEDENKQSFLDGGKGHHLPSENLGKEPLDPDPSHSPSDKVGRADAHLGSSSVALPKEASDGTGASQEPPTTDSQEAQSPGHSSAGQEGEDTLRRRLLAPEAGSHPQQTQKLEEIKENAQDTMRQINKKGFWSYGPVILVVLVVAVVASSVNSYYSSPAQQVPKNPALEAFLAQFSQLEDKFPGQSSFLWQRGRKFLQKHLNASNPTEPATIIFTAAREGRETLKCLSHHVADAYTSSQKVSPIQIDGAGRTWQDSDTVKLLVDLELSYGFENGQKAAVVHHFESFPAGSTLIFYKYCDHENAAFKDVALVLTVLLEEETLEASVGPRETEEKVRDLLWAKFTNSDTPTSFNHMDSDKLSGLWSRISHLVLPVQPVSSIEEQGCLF

SMILES	composite z-score [1]	z-score [2]	z-score [3]	z-score [4]	composite z-score [5]	z-score [6]	composite z-score [7]	composite z-score [8]	composite z-score [9]	composite z-score [10]	composite z-score [11]	composite z-score [12]	composite z-score [13]	z-score [14]	composite z-score [15]	composite z-score [16]	composite z-score [17]	composite z-score [18]	composite z-score [19]	composite z-score [20]
CCN(CC)c1ccc(N2CC=CC34O[C@@H]5C=CCOC(=O)[C@@H]5[C@H]3C(=O)N(CCCCCCO)[C@@H]4C2=O)cc1 (stereo not given in full)	0.933	-0.259 (inactive)	-0.53 (inactive)	-0.975 (inactive)	2.63	2.24 (inactive)	-0.192	-0.526	-0.136	-0.0987	1.85	-0.131	0.844	-0.93 (inactive)	-0.655	-0.559	-0.366	-0.406	-0.863	1.17
Cc1ccc(S[C@]2(C(=O)NCC(C)C)CC(=O)N(Cc3cc(C(F)(F)F)cc(C(F)(F)F)c3)[C@@H]2c2ccc(CO)cc2)cc1	0.407	-0.463 (inactive)	-0.924 (inactive)	-0.429 (inactive)	0.472	-0.869 (inactive)	0.522	-0.671	-0.643	-0.073	0.889	0.209	0.736	0.585 (inactive)	-0.417	-0.725	-1.25	-0.634	-0.326	0.96
COCCOC(=O)N1C(=O)[C@@]2(c3cc(C#CC4(O)CCCCCC4)ccc31)[C@H](C(=O)Nc1nc3ccccc3s1)[C@H]1C(=O)O[C@H](c3ccccc3)[C@H](c3ccccc3)N1[C@@H]2c1ccccc1OCCO	1.55	0.976 (inactive)	0.249 (inactive)	2.12 (inactive)	2.89	1.26 (inactive)	-0.0575	1.38	1.11	0.0857	1.07	0.199	0.365	-0.616 (inactive)	1.3	1.29	0.38	1.05	0.287	-0.0079
COc1cc2c(cc1O)C=[N+](Cc1cc3c(cc1Br)OCO3)CC2	0.168	0.213 (inactive)	-9.96 (active)	-0.208 (inactive)	0.379	-1.52 (inactive)	-0.0285	-0.833	-0.223	-0.188	1.73	0.0055	0.591	-0.244 (inactive)	-0.445	-1.06	-0.486	-1.04	-1.05	0.655
COCCOC(=O)N1C(=O)[C@@]2(c3cc(C#CCCO)ccc31)[C@H](c1ccc(O)cc1)N1[C@H](c3ccccc3)[C@H](c3ccccc3)OC(=O)[C@H]1[C@@H]2C(=O)N1CCN(c2ncccn2)CC1	1.53	0.356 (inactive)	0.686 (inactive)	1.6 (inactive)	3.17	0.531 (inactive)	0.837	1.58	1.01	-0.283	1.71	-0.365	-0.0062	-0.0232 (inactive)	1.11	1.31	0.36	0.899	0.417	1.29
C[N+](C)(C)CCCC[C@@H]1NC(=O)[C@@H]2C[C@H](C(=O)NCCCCCN)[C@H](c3ccc(O)cc3)N2C1=O	1.53	-4.09 (inactive)	-1.1 (inactive)	-0.978 (inactive)	2.46	1.12 (inactive)	0.79	1.01	1.09	0.239	1.55	1.16	0.808	-1.1 (inactive)	1.42	1.29	0.024	0.878	0.308	0.199
COc1ccc(C(=O)Nc2cccc(CN3C(=O)[C@]4(O[C@H](CCn5cc(CCO)nn5)[C@@H]([Si](C)(C)c5ccc(OC)cc5)[C@@H]4C)c4ccccc43)c2)cc1	1.06	0.901 (inactive)	-14.9 (active)	1.15 (inactive)	1.2	0.506 (inactive)	0.143	0.367	0.556	0.0848	0.83	0.601	0.127	2.05 (inactive)	0.17	0.495	0.529	1.01	0.201	1.55
[N-]=[N+]=Nc1ccccc1C[C@@]1(C(=O)N2CCCCC2)N=C(c2ccc(OCCCO)cc2)O[C@@H]1c1ccccc1	1.14	-1.96 (inactive)	-2.65 (inactive)	0.737 (inactive)	2.97	2.76 (inactive)	0.101	0.0588	1.04	-0.0382	1.18	0.901	1.07	-0.969 (inactive)	0.465	1.29	-0.209	0.112	-0.174	0.803
CC1CC/C=C\[C@H]2OC34C=CCN(Cn5nnc6ccccc65)C(=O)[C@H]3N(CCCCCO)C(=O)[C@@H]4C2C(=O)O1 (stereo not given in full)	0.547	0.31 (inactive)	0.423 (inactive)	-0.644 (inactive)	2.47	0.752 (inactive)	-0.169	-0.355	-0.432	-0.18	0.285	-0.415	0.598	0.271 (inactive)	-1.26	-1.32	-0.494	-0.186	-1.27	-0.318
CCOC(=O)C1=CC[C@@H](c2ccccc2)N(S(=O)(=O)c2ccc(C)cc2)[C@H]1c1ccc(CC)cc1	1.27	0.891 (inactive)	1.94 (inactive)	2.17 (inactive)	2.02	-0.315 (inactive)	0.05	-0.503	0.716	0.279	0.375	0.961	0.538	0.425 (inactive)	0.393	1.17	0.221	0.395	-0.112	0.965
CCOC(=O)[C@H]1C/C=C/C[C@H](C(=O)OCC)C(=O)O[C@H]2[C@@H](OC)O[C@H](CO)[C@@H](OC(=O)c3ccc(Br)cc3)[C@@H]2OC1=O	0.419	-0.436 (inactive)	-0.316 (inactive)	2.17 (inactive)	0.796	-0.67 (inactive)	-0.0653	0.197	0.415	-0.116	-0.009	-0.444	0.44	-1.25 (inactive)	0.88	-0.51	0.0445	0.366	0.34	0.802
CCOC(=O)C[C@H]1[C@H](OC(=O)c2cc3ccccc3oc2=O)[C@@H](NC(=O)CC(C)C)c2cc(OCCCO)ccc2N1C(=O)c1ccccc1	0.983	-0.789 (inactive)	-0.769 (inactive)	-0.193 (inactive)	1.52	2.64 (inactive)	-0.0661	0.805	0.606	-0.0828	0.0288	-0.179	-0.428	-1.04 (inactive)	0.644	0.53	0.393	0.358	0.371	-0.0294
